{"source": "PubChem BioAssay", "note": "Results filed as inconclusive are left out. Values without a mark were called inactive. The source made the active and inactive calls.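 The calls were made as follows, unless noted: active = viability at or below 27.92% in each of two runs, the all-compound median minus 4 SD; inconclusive = no clear call, values can overlap the other calls; inactive = the rest.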", "data": [{"assay": "growth suppression of beta-catenin knockout HCT116, pilot screen, human colon tumor cells (AID 823;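 active = cell viability at or below a set limit in both duplicate runs, the limit being the all-compound median minus 4 SD, cut at about 23% in these data, passing the limit was not always enough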;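 also: 0% = wells killed by 20 µM Hyamine and 100% = untreated DMSO cell wells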)", "conditions": "CellTiter-Glo, 60 h, at 10 µM, hits give low values", "values": [{"compound": "Nc1nc(N2CCCCC2)nc(N(c2ccccc2)c2ccccc2)n1", "viability": "89.5%"}, {"compound": "O=C1c2ccccc2C(Nc2cccnc2)N1Cc1ccccc1Cl", "note": "(stereo not drawn)", "viability": "102%"}, {"compound": "CCN1CCN(c2nc3c(c(=O)[nH]c(=O)n3C)n2CCSc2nc3ccccc3s2)CC1", "viability": "96.9%"}, {"compound": "COc1cc(C(O)c2nc3ccccc3n2C)cc(OC)c1OC", "note": "(stereo not drawn)", "viability": "94.1%"}, {"compound": "CCOC(=O)N1CCC(Nc2nc3ccccc3n3cnnc23)CC1", "viability": "102%"}, {"compound": "COc1ccc(C2C(C(C)=O)=C(C)N=c3s/c(=C/c4ccc5c(c4)OCO5)c(=O)n32)cc1", "note": "(stereo not drawn)", "viability": "90.1%"}, {"compound": "CCOC(=O)C1=C(C)N(C)C(=O)NC1c1ccccc1OC", "note": "(stereo not drawn)", "viability": "97.9%"}, {"compound": "CCCCS(=O)(=O)NC1=NCN(CCOC(=O)c2ccccc2)CN1", "viability": "91.8%"}, {"compound": "COc1ccc(-n2c(Cc3cccn3C)nnc2SCC(=O)Nc2cccc(Cl)c2)cc1", "viability": "76.5%"}, {"compound": "CCC1CCCCN1C(=O)CSc1nnc(-c2ccc(OC)cc2)o1", "note": "(stereo not drawn)", "viability": "95.5%"}, {"compound": "COc1ccc(N(CC(=O)Nc2ccc3c(c2)OCO3)S(=O)(=O)c2c(C)nn(C)c2C)cc1", "viability": "93.3%"}, {"compound": "CCOc1ccc(C2CC(c3ccccc3C)n3nc(N)nc3N2)cc1", "note": "(stereo not drawn)", "viability": "93.8%"}, {"compound": "Cc1cc(N)n2nc(-c3ccccc3)cc2n1", "viability": "65.1%"}, {"compound": "CCCCCn1c(CCNC(=O)CCC)nc2ccccc21", "viability": "94%"}, {"compound": "O=C(c1ccc2c(c1)OCCO2)N1CCCCC1", "viability": "97.2%"}, {"compound": "O=C(NCCc1c[nH]c2ccccc12)c1cnc2n(c1=O)CCS2", "viability": "96.6%"}, {"compound": "CCc1cc(=O)n2[nH]c(C)c(-c3ccccc3OC)c2n1", "viability": "98.6%"}, {"compound": "Cc1ccc(CSc2nc3c(c(=O)[nH]2)CCC3)cc1", "viability": "105%"}, {"compound": "CN(CCNS(=O)(=O)c1ccc2c(c1)oc(=O)n2C)Cc1ccccc1", "viability": "97.5%"}, {"compound": "COc1ccc(-c2nnc(SCC(=O)NC(C)c3ccccc3)o2)cc1", "note": "(stereo not drawn)", "viability": "90.8%"}, {"compound": "CCOc1ccc(Cn2nnc(C(=O)Nc3cc(C)cc(C)c3)c2N)cc1", "viability": "73%"}, {"compound": "CCCCCn1c(CN2CCN(C(=O)c3ccco3)CC2)nc2c1c(=O)n(C)c(=O)n2C", "viability": "93.6%"}, {"compound": "CCN1CCN(Cc2ccc(NC(=O)Nc3ccccc3)cc2)CC1", "viability": "103%"}, {"compound": "CCCN(CCC)C(=O)c1c(C)[nH]c(C(=O)OCC)c1C", "viability": "92.9%"}, {"compound": "COc1cccc(C2CC(c3c(Cl)cccc3Cl)n3nc(N)nc3N2)c1", "note": "(stereo not drawn)", "viability": "103%"}, {"compound": "Cc1c(C(=O)OCc2ccccc2)[nH]c2c1C(=O)CC(c1ccco1)C2", "note": "(stereo not drawn)", "viability": "16.3% (active)"}, {"compound": "Cn1c(=O)c2c(nc(SCCOc3ccc4ccc(=O)oc4c3)n2C)n(C)c1=O", "viability": "99%"}, {"compound": "COc1ccc(NC(=O)CN(c2cc(C)cc(C)c2)S(=O)(=O)c2c(C)noc2C)cc1OC", "viability": "89%"}, {"compound": "CCOc1ccc(N2CC(C(=O)Nc3ccccc3OC)CC2=O)cc1", "note": "(stereo not drawn)", "viability": "102%"}, {"compound": "CC(C)CNc1oc(-c2ccc(F)cc2)nc1C#N", "viability": "101%"}, {"compound": "O=C(Nc1nnc(N2CCCCCC2)s1)c1cc(-c2ccc(Br)cc2)on1", "viability": "99.1%"}, {"compound": "Cc1ccc(N=Cc2ccc[nH]2)c(O)c1", "viability": "71.8%"}, {"compound": "CCCOC(=O)c1[nH]c2c(c1C)C(=O)CC(c1cc(OC)c(OC)c(OC)c1)C2", "note": "(stereo not drawn)", "viability": "48.1%"}, {"compound": "C=CCSc1nc2sc(C)c(C)c2c(=O)[nH]1", "viability": "109%"}, {"compound": "O=C(c1ccc(Br)cc1)N1CCN(S(=O)(=O)c2ccccc2)CC1", "viability": "84.7%"}, {"compound": "CN(C(=O)c1ccco1)c1nnc(C23CC4CC(CC(C4)C2)C3)s1", "viability": "79.5%"}, {"compound": "COc1ccc(-c2nc3c(n2O)CCC/C3=N\\O)cc1", "viability": "94.2%"}, {"compound": "CC1CCC(NC(=O)C2(C)CCC(=O)N2Cc2cccnc2)CC1", "note": "(stereo not drawn)", "viability": "107%"}, {"compound": "Cc1cnc(NC(=O)CSc2nnc(COc3c(C)cccc3C)o2)s1", "viability": "93.9%"}]}, {"assay": "growth suppression of PTEN-deleted HCT116, pilot screen, cell-based, HCT116 clonal line, CellTiter-Glo (AID 824);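 also: 0% = 20 µM Hyamine control and 100% = vehicle cell control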", "conditions": "60 h, at 10 µM, hits give low values", "values": [{"compound": "Nc1nc(N2CCCCC2)nc(N(c2ccccc2)c2ccccc2)n1", "viability": "87.1%"}, {"compound": "O=C1c2ccccc2C(Nc2cccnc2)N1Cc1ccccc1Cl", "note": "(stereo not drawn)", "viability": "99.2%"}, {"compound": "CCN1CCN(c2nc3c(c(=O)[nH]c(=O)n3C)n2CCSc2nc3ccccc3s2)CC1", "viability": "91.4%"}, {"compound": "COc1cc(C(O)c2nc3ccccc3n2C)cc(OC)c1OC", "note": "(stereo not drawn)", "viability": "93.3%"}, {"compound": "CCOC(=O)N1CCC(Nc2nc3ccccc3n3cnnc23)CC1", "viability": "95.2%"}, {"compound": "COc1ccc(C2C(C(C)=O)=C(C)N=c3s/c(=C/c4ccc5c(c4)OCO5)c(=O)n32)cc1", "note": "(stereo not drawn)", "viability": "83.9%"}, {"compound": "CCOC(=O)C1=C(C)N(C)C(=O)NC1c1ccccc1OC", "note": "(stereo not drawn)", "viability": "93.4%"}, {"compound": "CCCCS(=O)(=O)NC1=NCN(CCOC(=O)c2ccccc2)CN1", "viability": "93.2%"}, {"compound": "COc1ccc(-n2c(Cc3cccn3C)nnc2SCC(=O)Nc2cccc(Cl)c2)cc1", "viability": "62.4%"}, {"compound": "CCC1CCCCN1C(=O)CSc1nnc(-c2ccc(OC)cc2)o1", "note": "(stereo not drawn)", "viability": "95.7%"}, {"compound": "COc1ccc(N(CC(=O)Nc2ccc3c(c2)OCO3)S(=O)(=O)c2c(C)nn(C)c2C)cc1", "viability": "90.5%"}, {"compound": "CCOc1ccc(C2CC(c3ccccc3C)n3nc(N)nc3N2)cc1", "note": "(stereo not drawn)", "viability": "83.3%"}, {"compound": "Cc1cc(N)n2nc(-c3ccccc3)cc2n1", "viability": "65.3%"}, {"compound": "CCCCCn1c(CCNC(=O)CCC)nc2ccccc21", "viability": "87.2%"}, {"compound": "O=C(c1ccc2c(c1)OCCO2)N1CCCCC1", "viability": "97.4%"}, {"compound": "O=C(NCCc1c[nH]c2ccccc12)c1cnc2n(c1=O)CCS2", "viability": "95.7%"}, {"compound": "CCc1cc(=O)n2[nH]c(C)c(-c3ccccc3OC)c2n1", "viability": "105%"}, {"compound": "Cc1ccc(CSc2nc3c(c(=O)[nH]2)CCC3)cc1", "viability": "92.9%"}, {"compound": "CN(CCNS(=O)(=O)c1ccc2c(c1)oc(=O)n2C)Cc1ccccc1", "viability": "90.2%"}, {"compound": "COc1ccc(-c2nnc(SCC(=O)NC(C)c3ccccc3)o2)cc1", "note": "(stereo not drawn)", "viability": "89.8%"}, {"compound": "CCOc1ccc(Cn2nnc(C(=O)Nc3cc(C)cc(C)c3)c2N)cc1", "viability": "77.8%"}, {"compound": "CCCCCn1c(CN2CCN(C(=O)c3ccco3)CC2)nc2c1c(=O)n(C)c(=O)n2C", "viability": "93.2%"}, {"compound": "CCN1CCN(Cc2ccc(NC(=O)Nc3ccccc3)cc2)CC1", "viability": "98.7%"}, {"compound": "CCCN(CCC)C(=O)c1c(C)[nH]c(C(=O)OCC)c1C", "viability": "86.7%"}, {"compound": "COc1cccc(C2CC(c3c(Cl)cccc3Cl)n3nc(N)nc3N2)c1", "note": "(stereo not drawn)", "viability": "91.4%"}, {"compound": "Cc1c(C(=O)OCc2ccccc2)[nH]c2c1C(=O)CC(c1ccco1)C2", "note": "(stereo not drawn)", "viability": "18.2% (active)"}, {"compound": "Cn1c(=O)c2c(nc(SCCOc3ccc4ccc(=O)oc4c3)n2C)n(C)c1=O", "viability": "103%"}, {"compound": "COc1ccc(NC(=O)CN(c2cc(C)cc(C)c2)S(=O)(=O)c2c(C)noc2C)cc1OC", "viability": "92.5%"}, {"compound": "CCOc1ccc(N2CC(C(=O)Nc3ccccc3OC)CC2=O)cc1", "note": "(stereo not drawn)", "viability": "102%"}, {"compound": "CC(C)CNc1oc(-c2ccc(F)cc2)nc1C#N", "viability": "84.7%"}, {"compound": "O=C(Nc1nnc(N2CCCCCC2)s1)c1cc(-c2ccc(Br)cc2)on1", "viability": "95.2%"}, {"compound": "Cc1ccc(N=Cc2ccc[nH]2)c(O)c1", "viability": "88.4%"}, {"compound": "CCCOC(=O)c1[nH]c2c(c1C)C(=O)CC(c1cc(OC)c(OC)c(OC)c1)C2", "note": "(stereo not drawn)", "viability": "61.2%"}, {"compound": "C=CCSc1nc2sc(C)c(C)c2c(=O)[nH]1", "viability": "89%"}, {"compound": "O=C(c1ccc(Br)cc1)N1CCN(S(=O)(=O)c2ccccc2)CC1", "viability": "90.4%"}, {"compound": "CN(C(=O)c1ccco1)c1nnc(C23CC4CC(CC(C4)C2)C3)s1", "viability": "66%"}, {"compound": "COc1ccc(-c2nc3c(n2O)CCC/C3=N\\O)cc1", "viability": "96%"}, {"compound": "CC1CCC(NC(=O)C2(C)CCC(=O)N2Cc2cccnc2)CC1", "note": "(stereo not drawn)", "viability": "98.3%"}, {"compound": "Cc1cnc(NC(=O)CSc2nnc(COc3c(C)cccc3C)o2)s1", "viability": "86.1%"}]}]}
